PubChem BioAssay (Tox21)
Where “and” joins values, the source holds several entries; their conditions need not be identical. Equal values may be shown once. Records with an inconclusive call do not appear. A call without a number means that no potency is given here. Calls of active or inactive are those of the source. Calls follow the shape of the dose curve; as a rule, active = well fitted cell-killing curve with a large enough effect in the repeat runs; inconclusive = weak or mixed curves, or effect the other way; inactive = flat fitted curve, though single readings scatter.

assay: cAMP Responsive Elements (CRE) small molecule antagonists, cell-based qHTS assay: qHTS cell viability counter screen (AID 2060913); conditions: CRE-bla HEK293T viability, CellTiter-Glo luminescence, 5 h; series mostly up to 92.4 µM; also: nearly all actives have a fitted effect of over 40% in size
Method in brief: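 Cytotoxicity counter screen multiplexed with the CRE-bla antagonist read: HEK293T cells in DMEM with dialyzed FBS and 25 mM HEPES were treated 3 hrs under 0.25 uM final NKH477, then viability measured by CellTiter-Glo luminescence.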
Potency is read from the fitted curve at half-maximal effect.

Which Potency does the source give for `Nc1ccc(-c2ccccc2)cc1` here?
Its Potency is “inactive”.

Which Potency does the source give for `COP(=O)(OC)SCn1c(=O)oc2cc(Cl)cnc21` here?
Its Potency is “inactive”.

For `CN1C(=O)CN=C(c2ccccc2)c2cc(Cl)ccc21`, which Potency is on record?
The Potency was “inactive”.

Which Potency does the source give for `Oc1cc(Cl)c(Cl)cc1Cl` here?
Its Potency is “inactive”.

For `C=C(C)[C@@H]1CC=C(C=O)CC1`, which Potency is on record?
The Potency was “inactive”.

With `CCOP(=O)(NC(C)C)Oc1ccc(SC)c(C)c1` (stereo not given) as the compound, how does the Potency read?
Its Potency is “inactive”.

Which Potency does the source give for `O=[N+]([O-])c1ccc(Cl)c([N+](=O)[O-])c1` here?
Its Potency is 27.7 µM (active) and 57 µM (active).

Which Potency does the source give for `CNNC` here?
Its Potency is “inactive”.

With `NC(=O)C(Cl)Cl` as the compound, how does the Potency read?
The Potency was “inactive”.

For `CC(=NC#N)N(C)Cc1ccc(Cl)nc1`, which Potency is on record?
The Potency was “inactive”.

With `CCCCC#N` as the compound, how does the Potency read?
The Potency was “inactive”.

Which Potency does the source give for `Clc1ccccc1-c1ccccc1Cl` here?
Its Potency is “inactive”.

With `N#CC(C#N)=Cc1ccc(O)c(O)c1` as the compound, how does the Potency read?
The Potency was “inactive”.

Which Potency does the source give for `S=C=Nc1cccc2ccccc12` here?
Its Potency is “inactive”.

With `OC(c1ccc(Cl)cc1)(c1ccc(Cl)cc1)c1cccnc1` as the compound, how does the Potency read?
Its Potency is “inactive”.

Which Potency does the source give for `CCN(CC)C(=O)[C@@H]1C=C2c3cccc4[nH]cc(c34)C[C@H]2N(C)C1` here?
Its Potency is “inactive”.

For `O=C(O)C(Br)CBr` (stereo not given), which Potency is on record?
Its Potency is “inactive”.

With `O=C(O)C(Cl)Br` (stereo not given) as the compound, how does the Potency read?
Its Potency is “inactive”.

Which Potency does the source give for `O=[N+]([O-])c1ccc(O)c([N+](=O)[O-])c1` here?
The Potency was 54.5 µM (active).

For `Nc1cc(Cl)ccc1Cl`, which Potency is on record?
The Potency was “inactive”.

For `CC(C)[C@@H](Nc1ccc(C(F)(F)F)cc1Cl)C(=O)OC(C#N)c1cccc(Oc2ccccc2)c1` (stereo not given in full), which Potency is on record?
The Potency was “inactive”.

With `CC(Cc1ccccc1)NCc1ccccc1Cl` (stereo not given) as the compound, how does the Potency read?
Its Potency is “inactive”.

For `[F][Sn]([c]1ccccc1)([c]1ccccc1)[c]1ccccc1`, which Potency is on record?
The Potency was 5.45 µM (active).

With `Brc1ccc(Oc2ccccc2)cc1` as the compound, how does the Potency read?
Its Potency is “inactive”.

Which Potency does the source give for `O=C(Cl)OCc1ccccc1` here?
Its Potency is “inactive”.

With `O=[N+]([O-])c1cc(C(F)(F)F)cc([N+](=O)[O-])c1Cl` as the compound, how does the Potency read?
The Potency was “inactive”.

With `Nc1nc(N)nc(NC2CC2)n1` as the compound, how does the Potency read?
Its Potency is “inactive”.

For `O=C=Nc1ccc(Cl)cc1`, which Potency is on record?
Its Potency is “inactive”.

Which Potency does the source give for `COc1nn(CSP(=S)(OC)OC)c(=O)s1` here?
The Potency was “inactive”.

Which Potency does the source give for `CCNS(=O)(=O)C(F)(F)C(F)(F)C(F)(F)C(F)(F)C(F)(F)C(F)(F)C(F)(F)C(F)(F)F` here?
The Potency was “inactive”.

With `OC(Cn1cncn1)(c1ccc(F)cc1)c1ccccc1F` (stereo not given) as the compound, how does the Potency read?
Its Potency is “inactive”.

With `COC(=O)Cc1ccccc1` as the compound, how does the Potency read?
The Potency was “inactive”.

With `N#C/C(N)=C(/N)C#N` as the compound, how does the Potency read?
The Potency was “inactive”.

Which Potency does the source give for `Nc1c(Cl)c(F)nc(OCC(=O)O)c1Cl` here?
Its Potency is “inactive”.

With `CCC1(c2ccccc2)C(=O)NC(=O)NC1=O` as the compound, how does the Potency read?
Its Potency is “inactive”.

Which Potency does the source give for `CCC[CH2][Sn]([Cl])([CH2]CCC)[CH2]CCC` here?
Its Potency is 3.86 µM (active) and 7.7 µM (active).

For `COc1ccc(OC)c(C=O)c1`, which Potency is on record?
Its Potency is “inactive”.

With `O=[N+]([O-])/C=C/c1ccccc1` as the compound, how does the Potency read?
The Potency was “inactive”.

For `C=CC(=O)OC(C)(C)C`, which Potency is on record?
The Potency was “inactive”.

With `COc1ccc2c(c1OC)CN1CCc3cc4c(cc3C1C2)OCO4` (stereo not given) as the compound, how does the Potency read?
The Potency was “inactive”.
